Reference: the supplement of paper PMC11732987, “Enantioselective OTUD7B fragment discovery through chemoproteomics screening and high-throughput optimisation” (Communications Chemistry, 2025)

Tests used:
Experiment in all cases: log2 ratio of Biotin-Ahx-Ub-VS probe labelling (fragment/DMSO); higher = less target engagement (more negative = stronger competition), active = hit call of the paper (q ≤ 0.05, log2 ratio ≤ -1)
Settings in all cases: compound concentration: 200 uM; treatment time: 3 h
USP19 = molecular target: T1, USP19 (UniProt O94966)
T1 sequence (whole entry): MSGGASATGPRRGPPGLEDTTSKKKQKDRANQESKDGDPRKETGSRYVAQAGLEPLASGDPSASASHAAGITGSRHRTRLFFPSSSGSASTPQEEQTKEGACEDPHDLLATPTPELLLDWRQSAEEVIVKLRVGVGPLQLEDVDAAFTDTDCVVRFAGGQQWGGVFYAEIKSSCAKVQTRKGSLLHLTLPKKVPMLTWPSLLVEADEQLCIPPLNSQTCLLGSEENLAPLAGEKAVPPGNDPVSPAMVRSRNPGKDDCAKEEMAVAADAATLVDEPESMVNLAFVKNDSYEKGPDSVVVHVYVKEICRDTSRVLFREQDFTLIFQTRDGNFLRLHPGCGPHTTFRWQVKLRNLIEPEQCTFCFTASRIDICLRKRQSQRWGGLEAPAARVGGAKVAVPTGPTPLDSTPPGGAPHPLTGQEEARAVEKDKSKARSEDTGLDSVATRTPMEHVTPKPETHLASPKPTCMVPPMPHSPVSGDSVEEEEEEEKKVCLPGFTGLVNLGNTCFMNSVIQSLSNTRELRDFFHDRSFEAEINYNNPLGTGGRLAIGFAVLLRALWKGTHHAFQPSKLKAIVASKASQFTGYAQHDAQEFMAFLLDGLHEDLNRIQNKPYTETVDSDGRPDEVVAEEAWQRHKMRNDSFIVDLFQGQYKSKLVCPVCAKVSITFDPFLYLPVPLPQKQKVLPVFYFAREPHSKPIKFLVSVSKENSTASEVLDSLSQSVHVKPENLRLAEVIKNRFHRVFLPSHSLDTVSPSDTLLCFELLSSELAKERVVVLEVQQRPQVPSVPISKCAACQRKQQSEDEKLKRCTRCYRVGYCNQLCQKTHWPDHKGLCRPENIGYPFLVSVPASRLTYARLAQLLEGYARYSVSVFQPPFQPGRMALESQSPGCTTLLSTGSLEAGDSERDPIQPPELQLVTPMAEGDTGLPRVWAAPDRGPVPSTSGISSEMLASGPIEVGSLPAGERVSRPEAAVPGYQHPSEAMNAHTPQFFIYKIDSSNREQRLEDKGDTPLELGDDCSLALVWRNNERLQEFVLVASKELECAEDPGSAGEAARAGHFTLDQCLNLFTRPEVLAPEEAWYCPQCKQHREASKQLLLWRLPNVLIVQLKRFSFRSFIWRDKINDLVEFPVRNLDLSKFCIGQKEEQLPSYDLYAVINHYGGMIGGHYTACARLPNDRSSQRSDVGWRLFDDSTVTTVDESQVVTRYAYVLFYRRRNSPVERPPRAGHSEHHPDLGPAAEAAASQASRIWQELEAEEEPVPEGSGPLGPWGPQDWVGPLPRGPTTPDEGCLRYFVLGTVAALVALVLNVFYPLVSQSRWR
Summary of the method: (§1)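 Labelled DUBs from HEK293T lysate were NeutrAvidin-enriched, digested with LysC and trypsin, and run by diaPASEF LC-MS/MS. Before that, each 495 µg sample in Tris/CHAPS/IGEPAL buffer with protease inhibitors was treated in triplicate with fragment at 200 µM or vehicle for 3 h, then with Biotin-Ahx-Ub-VS at 0.5 µM final for 1 h. Values are average log2 ratios of fragment over vehicle by unpaired t-test, based on global-median-normalised Spectronaut label-free quantities from proteins with ≥2 unique peptides.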

USP24 = USP24 (UniProt Q9UPU5)
USP24, sequence (Q9UPU5 whole entry): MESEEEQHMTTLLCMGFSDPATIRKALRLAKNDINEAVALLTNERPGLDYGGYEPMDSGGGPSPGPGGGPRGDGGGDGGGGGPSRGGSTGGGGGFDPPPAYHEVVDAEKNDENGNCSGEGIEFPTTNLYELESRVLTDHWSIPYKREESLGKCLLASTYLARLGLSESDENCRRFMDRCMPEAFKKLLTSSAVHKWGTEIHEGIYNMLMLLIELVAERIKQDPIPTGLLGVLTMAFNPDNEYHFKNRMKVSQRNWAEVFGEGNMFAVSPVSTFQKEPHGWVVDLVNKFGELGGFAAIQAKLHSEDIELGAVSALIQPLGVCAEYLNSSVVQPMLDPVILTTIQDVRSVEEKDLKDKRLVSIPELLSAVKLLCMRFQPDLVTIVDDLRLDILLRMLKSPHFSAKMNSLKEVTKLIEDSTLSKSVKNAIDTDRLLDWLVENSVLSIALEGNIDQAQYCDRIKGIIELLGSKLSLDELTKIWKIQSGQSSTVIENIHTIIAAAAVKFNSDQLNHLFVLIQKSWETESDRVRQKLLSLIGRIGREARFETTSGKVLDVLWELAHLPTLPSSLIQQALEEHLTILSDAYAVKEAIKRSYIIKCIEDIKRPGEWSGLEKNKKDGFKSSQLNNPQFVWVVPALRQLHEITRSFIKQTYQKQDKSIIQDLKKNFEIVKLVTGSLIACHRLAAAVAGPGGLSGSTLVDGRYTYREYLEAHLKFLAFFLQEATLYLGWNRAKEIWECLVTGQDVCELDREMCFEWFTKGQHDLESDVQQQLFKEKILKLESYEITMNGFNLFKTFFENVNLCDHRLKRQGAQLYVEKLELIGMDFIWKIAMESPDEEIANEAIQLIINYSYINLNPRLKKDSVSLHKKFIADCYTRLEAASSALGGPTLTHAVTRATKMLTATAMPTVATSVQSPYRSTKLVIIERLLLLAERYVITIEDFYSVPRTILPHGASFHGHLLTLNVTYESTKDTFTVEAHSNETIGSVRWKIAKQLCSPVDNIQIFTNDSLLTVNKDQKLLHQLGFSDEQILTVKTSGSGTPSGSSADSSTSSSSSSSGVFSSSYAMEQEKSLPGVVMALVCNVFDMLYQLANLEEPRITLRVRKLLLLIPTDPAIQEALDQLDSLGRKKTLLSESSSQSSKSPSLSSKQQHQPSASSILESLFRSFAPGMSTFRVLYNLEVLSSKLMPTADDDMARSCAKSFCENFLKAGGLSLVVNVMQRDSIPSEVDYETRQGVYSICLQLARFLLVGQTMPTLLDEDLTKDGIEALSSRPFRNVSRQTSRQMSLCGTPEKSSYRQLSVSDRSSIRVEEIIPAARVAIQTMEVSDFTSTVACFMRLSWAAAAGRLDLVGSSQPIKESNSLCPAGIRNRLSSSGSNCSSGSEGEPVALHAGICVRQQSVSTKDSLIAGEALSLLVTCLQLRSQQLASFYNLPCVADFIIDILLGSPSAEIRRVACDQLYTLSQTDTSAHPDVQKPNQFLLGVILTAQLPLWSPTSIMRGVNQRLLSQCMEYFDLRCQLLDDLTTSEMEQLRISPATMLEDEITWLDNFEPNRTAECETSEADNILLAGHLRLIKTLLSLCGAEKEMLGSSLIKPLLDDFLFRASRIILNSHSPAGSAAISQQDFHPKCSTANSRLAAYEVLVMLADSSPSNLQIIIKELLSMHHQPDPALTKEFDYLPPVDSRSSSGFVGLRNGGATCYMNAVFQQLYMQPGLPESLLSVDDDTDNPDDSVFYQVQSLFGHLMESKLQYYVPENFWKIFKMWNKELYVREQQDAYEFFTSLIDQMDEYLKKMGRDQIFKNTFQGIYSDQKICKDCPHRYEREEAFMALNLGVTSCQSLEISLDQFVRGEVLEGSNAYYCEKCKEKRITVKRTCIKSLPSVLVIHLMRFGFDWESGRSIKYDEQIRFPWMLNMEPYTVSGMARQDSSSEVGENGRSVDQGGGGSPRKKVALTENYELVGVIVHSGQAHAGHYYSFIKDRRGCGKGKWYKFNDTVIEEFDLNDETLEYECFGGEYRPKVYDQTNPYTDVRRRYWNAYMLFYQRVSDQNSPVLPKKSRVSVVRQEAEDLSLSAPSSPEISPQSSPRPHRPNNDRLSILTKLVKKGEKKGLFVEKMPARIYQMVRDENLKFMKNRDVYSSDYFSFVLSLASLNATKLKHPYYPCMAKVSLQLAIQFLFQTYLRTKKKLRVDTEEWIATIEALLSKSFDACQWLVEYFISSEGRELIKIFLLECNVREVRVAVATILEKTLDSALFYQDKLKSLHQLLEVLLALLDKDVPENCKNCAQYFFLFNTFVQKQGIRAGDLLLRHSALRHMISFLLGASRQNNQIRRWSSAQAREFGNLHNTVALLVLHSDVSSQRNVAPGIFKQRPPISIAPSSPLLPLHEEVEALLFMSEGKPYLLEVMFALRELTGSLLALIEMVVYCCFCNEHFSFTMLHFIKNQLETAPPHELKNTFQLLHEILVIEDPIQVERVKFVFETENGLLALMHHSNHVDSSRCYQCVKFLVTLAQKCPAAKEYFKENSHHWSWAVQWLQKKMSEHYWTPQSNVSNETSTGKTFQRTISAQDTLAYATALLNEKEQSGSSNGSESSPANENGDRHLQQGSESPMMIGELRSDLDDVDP
Summary of the method: as §1

USP25 = molecular target: T2, USP25 (UniProt Q9UHP3)
T2 sequence (whole entry): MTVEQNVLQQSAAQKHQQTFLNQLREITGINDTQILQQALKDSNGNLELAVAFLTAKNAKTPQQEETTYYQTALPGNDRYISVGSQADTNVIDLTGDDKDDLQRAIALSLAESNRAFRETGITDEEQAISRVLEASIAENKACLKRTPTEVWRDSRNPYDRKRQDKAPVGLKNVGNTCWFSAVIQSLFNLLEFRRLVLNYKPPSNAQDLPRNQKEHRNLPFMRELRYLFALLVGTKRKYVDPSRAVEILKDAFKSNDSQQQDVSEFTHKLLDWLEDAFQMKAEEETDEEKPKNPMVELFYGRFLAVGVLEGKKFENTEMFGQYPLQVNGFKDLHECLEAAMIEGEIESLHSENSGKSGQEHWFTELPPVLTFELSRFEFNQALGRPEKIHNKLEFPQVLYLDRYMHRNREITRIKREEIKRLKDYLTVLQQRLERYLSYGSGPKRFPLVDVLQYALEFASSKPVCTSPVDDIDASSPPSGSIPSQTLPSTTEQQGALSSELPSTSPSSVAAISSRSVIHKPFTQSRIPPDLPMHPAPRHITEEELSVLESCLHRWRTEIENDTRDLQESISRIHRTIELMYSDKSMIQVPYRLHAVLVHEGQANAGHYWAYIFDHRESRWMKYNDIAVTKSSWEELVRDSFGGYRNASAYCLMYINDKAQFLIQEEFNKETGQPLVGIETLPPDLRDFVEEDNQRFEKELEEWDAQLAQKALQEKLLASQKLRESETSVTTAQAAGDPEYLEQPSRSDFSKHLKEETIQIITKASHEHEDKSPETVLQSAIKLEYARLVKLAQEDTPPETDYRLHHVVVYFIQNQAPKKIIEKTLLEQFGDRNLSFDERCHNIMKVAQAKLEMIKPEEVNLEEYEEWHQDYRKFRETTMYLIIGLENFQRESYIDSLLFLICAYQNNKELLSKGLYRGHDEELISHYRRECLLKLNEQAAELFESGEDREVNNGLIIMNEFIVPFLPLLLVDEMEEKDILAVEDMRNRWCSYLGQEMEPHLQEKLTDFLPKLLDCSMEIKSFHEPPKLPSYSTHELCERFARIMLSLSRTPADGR
Summary of the method: as §1

USP28 = molecular target: T3, USP28 (UniProt Q96RU2)
T3 sequence (whole entry): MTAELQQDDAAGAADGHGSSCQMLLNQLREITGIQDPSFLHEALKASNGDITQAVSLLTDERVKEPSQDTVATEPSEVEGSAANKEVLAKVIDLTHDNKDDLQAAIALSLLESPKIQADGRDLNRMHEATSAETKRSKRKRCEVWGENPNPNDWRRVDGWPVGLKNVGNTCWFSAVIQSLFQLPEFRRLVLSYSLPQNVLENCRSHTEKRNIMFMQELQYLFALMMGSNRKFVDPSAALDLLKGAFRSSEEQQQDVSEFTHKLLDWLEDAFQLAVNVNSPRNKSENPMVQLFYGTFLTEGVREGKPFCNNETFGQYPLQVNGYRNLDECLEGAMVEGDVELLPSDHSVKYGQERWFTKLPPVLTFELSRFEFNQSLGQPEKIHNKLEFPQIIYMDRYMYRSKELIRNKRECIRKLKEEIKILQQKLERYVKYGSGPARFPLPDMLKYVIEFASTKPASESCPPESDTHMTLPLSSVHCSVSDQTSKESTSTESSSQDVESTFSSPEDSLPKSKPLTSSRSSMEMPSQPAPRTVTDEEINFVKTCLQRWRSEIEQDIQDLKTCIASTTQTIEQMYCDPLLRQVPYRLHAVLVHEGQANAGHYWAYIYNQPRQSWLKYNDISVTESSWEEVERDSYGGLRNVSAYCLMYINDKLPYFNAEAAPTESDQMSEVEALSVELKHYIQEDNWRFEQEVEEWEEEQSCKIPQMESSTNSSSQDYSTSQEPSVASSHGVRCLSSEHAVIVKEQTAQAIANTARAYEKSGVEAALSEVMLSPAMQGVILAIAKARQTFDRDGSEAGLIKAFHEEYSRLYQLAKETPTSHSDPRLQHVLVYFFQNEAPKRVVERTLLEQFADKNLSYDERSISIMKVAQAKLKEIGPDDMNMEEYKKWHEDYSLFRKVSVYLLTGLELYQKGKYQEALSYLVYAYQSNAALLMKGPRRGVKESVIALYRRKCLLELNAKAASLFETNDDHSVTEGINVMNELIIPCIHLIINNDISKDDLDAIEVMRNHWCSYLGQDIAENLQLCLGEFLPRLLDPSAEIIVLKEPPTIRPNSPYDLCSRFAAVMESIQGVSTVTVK
Summary of the method: as §1

Measured: log2 ratio of Biotin-Ahx-Ub-VS probe labelling

CN(CCc1ncc(Br)cn1)C(=O)CCl.Cl
inactive: USP19 -0.155 | USP24 -0.487 | USP25 -0.445 | USP28 -0.622
